The nature of experiment [1]: optical density shifts of acrAB sulA E. coli – strain DRC41, OD650, 48 h, E. coli filamentation inducer project, primary screen (AID 1152).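 Note: E. coli MC1000 strain DRC41 lacking acrAB efflux pump and sulA.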 The settings on record: higher = more signal, called active from +8 up or from −8 down.
Experiment [2] in a line: probe aLefty1 binding on compound microarray – biochemical, small-molecule microarray, 635/667 nm fluorescence, primary screen (AID 1153).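 Note: score merges spot fluorescence with signal-to-noise ratio from the scanned slide images.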 As to conditions: higher = more signal.
Experiment [3] is described as follows: plasmodial surface anion channel blockers, osmotic lysis – cell-based, P. falciparum Indochina, OD700, 1 h, primary screen (AID 1154). The settings on record: P. falciparum Indochina infected RBC osmotic lysis, higher = more signal, called active from +8 up or from −8 down.
A short description of experiment [4]: plasmodial surface anion channel blockers, osmotic lysis – cell-based, P. falciparum Indochina, OD700, 2 h, primary screen (AID 1155).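 Note: lysis reports solute entry through the parasite surface anion channel PSAC.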 As to conditions: P. falciparum Indochina infected erythrocytes, higher = more signal, called active from +8 up or from −8 down.
A short description of experiment [5]: changes in parasitized red cell lysis, either direction – P. falciparum Indochina, OD700, 3 h, PSAC antagonist project, primary screen (AID 1156). The settings on record: P. falciparum-infected erythrocytes, osmotic lysis, higher = more signal, called active from +8 up or from −8 down.
Experiment [6] is described as follows: plasmodial surface anion channel blockers, osmotic lysis – cell-based, P. falciparum Indochina, OD700, 18 h, primary screen (AID 1157). The settings on record: P. falciparum Indochina infected erythrocytes, osmotic lysis OD700, 18 h; higher = more signal, called active from +8 up or from −8 down.
Experiment [7] is described as follows: S6 kinase pathway phospho-S6 level changes – cell-based, A549, cytoblot, luminescence, serum-stimulated, primary screen (AID 1158).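 Note: serum-stimulated A549 lung adenocarcinoma cells; signal is phosphorylated S6 detected by cytoblot immunostaining with HRP secondary.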 The settings on record: 5 h, higher = more signal.
Experiment [8] deals with NADPH oxidase 2 (Homo sapiens) (UniProt P04839). The experiment is described as follows: compounds shifting NOX2 Amplex Red fluorescence – cell-based, HEK293-NOX2, PMA-stimulated, NOX inhibitor project, primary screen (AID 1159). Note: test concentration not given here. As to conditions: 45 min, higher = more signal, called active from +8 up or from −8 down.
NADPH oxidase 2 (Homo sapiens), sequence (P04839 whole entry, looked up): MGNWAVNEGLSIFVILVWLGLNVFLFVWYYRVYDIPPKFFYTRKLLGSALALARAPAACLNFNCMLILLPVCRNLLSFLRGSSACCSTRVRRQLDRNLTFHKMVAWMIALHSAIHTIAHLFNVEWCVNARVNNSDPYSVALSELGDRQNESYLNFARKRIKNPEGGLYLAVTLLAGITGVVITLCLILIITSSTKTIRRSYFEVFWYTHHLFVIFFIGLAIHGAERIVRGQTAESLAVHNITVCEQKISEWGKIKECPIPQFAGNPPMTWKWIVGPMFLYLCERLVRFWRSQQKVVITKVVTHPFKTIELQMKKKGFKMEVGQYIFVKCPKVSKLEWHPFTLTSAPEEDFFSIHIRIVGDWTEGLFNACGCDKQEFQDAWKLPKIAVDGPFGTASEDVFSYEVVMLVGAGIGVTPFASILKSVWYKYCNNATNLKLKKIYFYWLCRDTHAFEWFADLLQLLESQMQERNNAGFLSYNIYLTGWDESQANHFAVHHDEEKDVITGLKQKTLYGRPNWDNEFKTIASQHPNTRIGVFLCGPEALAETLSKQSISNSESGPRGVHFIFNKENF
In experiment [9] the target is NADPH oxidase 4 (Homo sapiens) (UniProt Q9NPH5). The experiment is described as follows: compounds shifting NOX4 Amplex Red fluorescence – cell-based, HEK293-NOX4, tetracycline-induced, NOX inhibitor project, primary screen (AID 1160). As to conditions: HEK293-NOX4, Amplex Red H2O2 fluorescence, 45 min; higher = more signal, called active from +8 up or from −8 down.
NADPH oxidase 4 (Homo sapiens), sequence (Q9NPH5 whole entry, looked up): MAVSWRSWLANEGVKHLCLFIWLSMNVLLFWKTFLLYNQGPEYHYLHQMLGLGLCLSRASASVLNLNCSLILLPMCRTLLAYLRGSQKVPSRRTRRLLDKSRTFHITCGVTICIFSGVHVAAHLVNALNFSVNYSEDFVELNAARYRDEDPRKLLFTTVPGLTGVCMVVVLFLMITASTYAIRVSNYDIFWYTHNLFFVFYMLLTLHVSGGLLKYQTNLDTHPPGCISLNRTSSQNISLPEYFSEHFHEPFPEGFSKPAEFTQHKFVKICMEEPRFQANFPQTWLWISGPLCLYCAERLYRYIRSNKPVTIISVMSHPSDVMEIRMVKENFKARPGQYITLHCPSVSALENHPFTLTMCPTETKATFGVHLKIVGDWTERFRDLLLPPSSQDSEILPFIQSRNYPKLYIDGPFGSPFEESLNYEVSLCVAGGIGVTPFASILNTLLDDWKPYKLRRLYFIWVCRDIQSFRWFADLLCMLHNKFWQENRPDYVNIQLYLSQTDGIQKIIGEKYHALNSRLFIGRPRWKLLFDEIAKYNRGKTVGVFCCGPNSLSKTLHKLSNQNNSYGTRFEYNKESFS
For experiment [10], the target named is NADPH oxidase 5 (Homo sapiens) (UniProt Q96PH1). As to the kind of experiment: compounds shifting NOX5 Amplex Red fluorescence – cell-based, HEK293-NOX5, NOX inhibitor project, primary screen (AID 1161). The settings on record: HEK293-NOX5, ionomycin, 45 min, higher = more signal.
NADPH oxidase 5 (Homo sapiens), sequence (Q96PH1 whole entry, looked up): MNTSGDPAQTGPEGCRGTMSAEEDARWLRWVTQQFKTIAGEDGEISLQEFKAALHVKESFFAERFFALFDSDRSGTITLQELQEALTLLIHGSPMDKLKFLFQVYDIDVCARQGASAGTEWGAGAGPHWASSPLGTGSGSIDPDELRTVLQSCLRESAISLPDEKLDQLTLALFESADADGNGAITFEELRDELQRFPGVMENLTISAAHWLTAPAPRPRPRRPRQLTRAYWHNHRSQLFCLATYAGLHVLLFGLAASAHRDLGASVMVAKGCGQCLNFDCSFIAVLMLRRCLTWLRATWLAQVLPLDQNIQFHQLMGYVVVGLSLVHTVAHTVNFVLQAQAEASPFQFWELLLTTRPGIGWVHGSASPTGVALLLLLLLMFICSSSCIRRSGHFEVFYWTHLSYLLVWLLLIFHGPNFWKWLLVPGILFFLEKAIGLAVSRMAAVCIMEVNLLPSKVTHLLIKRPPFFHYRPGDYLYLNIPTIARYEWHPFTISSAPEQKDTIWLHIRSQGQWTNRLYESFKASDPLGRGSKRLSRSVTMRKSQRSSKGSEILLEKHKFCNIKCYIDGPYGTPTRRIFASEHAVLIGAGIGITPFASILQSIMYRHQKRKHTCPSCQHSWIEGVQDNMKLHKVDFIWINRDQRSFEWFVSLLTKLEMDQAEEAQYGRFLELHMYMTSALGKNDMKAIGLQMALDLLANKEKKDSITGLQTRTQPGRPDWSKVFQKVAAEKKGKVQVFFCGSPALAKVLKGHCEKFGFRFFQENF
The nature of experiment [11]: compound effects on lung adenocarcinoma cell viability – A549, calcein-AM fluorescence, 48 h, basal, profiling panel (AID 1162). Note: test concentration not given here. The settings on record: higher = more signal.
Experiment [12] in a line: compound effects on differentiated 3T3-L1 adipocyte viability – cell-based, 3T3-L1 adipocytes, calcein-AM fluorescence, 48 h, basal, profiling panel (AID 1163). Note: test concentration not given here. As to conditions: 3T3-L1 adipocytes viability, higher = more signal.
A short description of experiment [13]: compound effects on hepatocellular carcinoma cell viability – HepG2, calcein-AM fluorescence, 48 h, basal, profiling panel (AID 1164). Note: test concentration not given here. As to conditions: higher = more signal.
Experiment [14] in a line: compound effects on multiple myeloma cell viability – MM1S, calcein-AM fluorescence, 48 h, basal, profiling panel (AID 1165). Note: test concentration not given here. As to conditions: higher = more signal.
Experiment [15] can be described thus: calcein-AM signal in unstimulated myeloma cells – cell-based, calcein-AM fluorescence, 48 h, PK04 Diversity Set, profiling panel (AID 1166).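 Note: cells grown under basal conditions without added stimulus; test concentration not given here.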 The settings on record: RPMI8226 myeloma viability, higher = more signal.
Experiment [16] is described as follows: JC-1 mitochondrial signal, unstimulated HepG2 cells – cell-based, JC-1 fluorescence, 24 h, 100 nL compound, profiling panel (AID 1167). Note: test concentration not given here. The settings on record: HepG2 mitochondrial potential, higher = more signal.
Experiment [17] can be described thus: JC-1 mitochondrial signal, unstimulated adipocytes – cell-based, JC-1 fluorescence, 3T3-L1 adipocytes, 24 h, 100 nL compound, profiling panel (AID 1168). Note: test concentration not given here. As to conditions: JC-1 mitochondrial fluorescence, higher = more signal, called active from +8 up or from −8 down.
A short description of experiment [18]: JC-1 mitochondrial signal, unstimulated myeloma cells – cell-based, JC-1 fluorescence, RPMI8226, 24 h, 100 nL compound, profiling panel (AID 1169). Note: test concentration not given here. The settings on record: JC-1 mitochondrial potential fluorescence, higher = more signal.
Experiment [19] is described as follows: JC-1 mitochondrial signal, unstimulated MM1S myeloma – cell-based, JC-1 fluorescence, 24 h, 100 nL compound, profiling panel (AID 1170). Note: test concentration not given here. As to conditions: MM1S mitochondrial potential, higher = more signal.
The nature of experiment [20]: resazurin metabolic signal in A549 cells – cell-based, resazurin fluorescence, 24 h, PK04 Diversity Set, profiling panel (AID 1171). Note: test concentration not given here. The settings on record: A549 viability, higher = more signal, called active from +8 up or from −8 down.

SMILES strings stand for the structures. Calls of active or inactive are those of the source.

As to `COc1cc(NN2C(C(O)c3ccc(I)cc3)C=CC3C(=O)N(c4ccccc4)C(=O)C32)cc(OC)c1OC` (stereo not given), the z-score is -0.877 (inactive) in experiment [1]; 2.08 (inactive) in experiment [3]; 0.477 (inactive) in experiment [4]; 0.481 (inactive) in [5]; -0.497 (inactive) in [6]; 1.52 in experiment [7]. The z-score in experiment [8] was -3.15 (inactive); in [9], -4.09 (inactive); in experiment [10], -6.01; in [11], -0.844; in experiment [12] it was -0.294; in [13], -0.683. Also, the z-score in experiment [14] is -0.344; in experiment [15] it was -1.4; in experiment [16], -1.14; in [17], -1.46 (inactive); in experiment [18], -0.786; in [19], -1.4. In [20], the z-score is -0.749 (inactive). Further, the composite z-score in [2] was determined as 0.365.

With `COc1ccc(C(=O)Nc2cccc(CN3C(=O)[C@@]4(O[C@@H](CC(=O)N(CCO)Cc5ccccc5)[C@H]([Si](C)(C)c5ccc(OC)cc5)[C@H]4C)c4ccccc43)c2)cc1`, the z-score in experiment [1] is 1.23 (inactive); in experiment [3], 12.3 (active); in [4], 0.833 (inactive); in experiment [5], -0.39 (inactive); in experiment [6], -1.31 (inactive); in [7], 1.58. For the same compound, the z-score in experiment [8] was 0.306 (inactive); in experiment [9], 0.56 (inactive); in experiment [10], 2.08; in [11], -0.269; in [12] it was 1.36; in experiment [13], -1.39. For the same compound, the z-score is -0.696 in experiment [14]; -4.07 in experiment [15]; 0.672 in experiment [16]; 2.67 (inactive) in experiment [17]; -0.865 in experiment [18]; -0.789 in experiment [19]. Further, in experiment [20], the z-score was -2.23 (inactive). For the same compound, the composite z-score in experiment [2] is -0.443.

Take `COCCCNC(=O)[C@@]1(Sc2ccc(C)cc2)CC(=O)N(C(C)C)[C@@H]1c1ccc(CO)cc1I`: the z-score in experiment [1] is -0.158 (inactive); in experiment [3], 6.72 (inactive); in experiment [4], -0.602 (inactive); in experiment [5], 0.349 (inactive); in [6], -1.49 (inactive); in [7], 1.61. The z-score in [8] was 1.77 (inactive); in experiment [9], -1.47 (inactive); in [10], -0.854; in [11], 0.781; in [12], 1.74; in [13] it was -1.16. Besides, the z-score in experiment [14] is -2.2; in [15], -2.38; in experiment [16] it was 0.544; in experiment [17], -0.0068 (inactive); in experiment [18] it was -0.205; in experiment [19], -2.75. Moreover, the z-score in experiment [20] was 0.534 (inactive). For the same compound, the composite z-score in experiment [2] was 0.0445.

As for `COCCOC(=O)N1C(=O)[C@@]2(c3cc(C#CCC(C(=O)OC)C(=O)OC)ccc31)[C@H](c1ccc(OCCO)cc1)N1[C@H](c3ccccc3)[C@H](c3ccccc3)OC(=O)[C@H]1[C@@H]2C(=O)Nc1nc2ccccc2s1`, the z-score was 2.25 (inactive) in experiment [1]; 4.99 (inactive) in experiment [3]; 2.47 (inactive) in experiment [4]; 0.924 (inactive) in experiment [5]; 2.21 (inactive) in [6]; 0.0091 in experiment [7]. Also, the z-score in [8] is 0.892 (inactive); in experiment [9], 0.647 (inactive); in experiment [10], 0.93; in experiment [11], 0.705; in [12], 0.694; in [13], 0.278. Further, the z-score in experiment [14] was -0.518; in experiment [15], -0.312; in experiment [16], -2.91; in experiment [17] it was 0.578 (inactive); in experiment [18], -1.01; in [19], -1.29. The z-score in experiment [20] was 0.108 (inactive). In [2], the composite z-score worked out at 0.129.

In the case of `CC(C)(C)OC(=O)CC[C@]12N=C(c3ccc(OCCCO)cc3)O[C@H]1c1ccccc1N(Cc1ccccc1)C2=O`, the z-score is 0.617 (inactive) in experiment [1]; 27 (active) in [3]; 28.2 (active) in experiment [4]; 4.42 (inactive) in [5]; 2.09 (inactive) in [6]; 0.34 in [7]. The z-score in experiment [8] is 3.89 (inactive); in experiment [9], 0.102 (inactive); in [10], -1.71; in experiment [11], 0.413; in experiment [12] it was 0.709; in experiment [13], 0.909. Moreover, the z-score was -2.74 in experiment [14]; -4.27 in experiment [15]; 0.0521 in experiment [16]; 1.16 (inactive) in [17]; -1.2 in experiment [18]; -0.0831 in [19]. In experiment [20], the z-score was 1.66 (inactive). For the same compound, in experiment [2], the composite z-score worked out at 0.848.

`COc1cc(NN2C(C(O)C3CCCCC3)C=CC3C(=O)N(c4ccccc4)C(=O)C32)cc(OC)c1OC` (stereo not given): the z-score in experiment [1] is -1.02 (inactive); in experiment [3] it was 1.73 (inactive); in experiment [4], -0.35 (inactive); in experiment [5] it was 1.36 (inactive); in [6], -1.16 (inactive); in experiment [7], 1.37. For the same compound, the z-score in experiment [8] was -3.07 (inactive); in experiment [9], -5.15 (inactive); in [10] it was -5.24; in [11] it was -0.278; in experiment [12], 0.0809; in [13], 0.736. The z-score in experiment [14] was -0.434; in [15], -1.8; in [16] it was -1.08; in [17] it was 0.0506 (inactive); in experiment [18] it was -0.741; in experiment [19] it was 0.439. For the same compound, in experiment [20], the z-score is -1.37 (inactive). In addition, the composite z-score in [2] is -0.441.

Take `COC(=O)C(CC#Cc1ccc2c(c1)[C@]1(C(=O)N2)[C@H](c2ccc(OCCO)cc2)N2[C@H](c3ccccc3)[C@H](c3ccccc3)OC(=O)[C@H]2[C@@H]1C(=O)N1CCN(c2ncccn2)CC1)C(=O)OC`: the z-score is -0.34 (inactive) in experiment [1]; 4.2 (inactive) in experiment [3]; 1.62 (inactive) in [4]; 0.257 (inactive) in experiment [5]; 0.539 (inactive) in [6]; -0.454 in experiment [7]. Besides, the z-score in experiment [8] is 1.46 (inactive); in experiment [9], 1.05 (inactive); in experiment [10], 1.52; in experiment [11] it was -0.824; in experiment [12], -0.661; in experiment [13], 0.228. In addition, the z-score was -0.966 in experiment [14]; -3.72 in experiment [15]; -1.01 in experiment [16]; 0.525 (inactive) in [17]; -1 in experiment [18]; -1.55 in [19]. In experiment [20], the z-score is 0.352 (inactive). For the same compound, the composite z-score in experiment [2] stood at 0.53.

The values are drawn from PubChem BioAssay.
